The values that follow come from PubChem BioAssay AID488969 (Vanderbilt High Throughput Screening Facility, 2010).

In all, about 110,000 compounds were measured (“z-score”: median about -0.1, highest 2% from about 2 on). Shown is part of a subset that was picked to be rich in the highest values. The source made the active and inactive calls.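 How the source made its calls: active means z-score in the third read window above 3 or below -3; inactive means the rest.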

The target in this experiment is Metabotropic glutamate receptor 8 (Rattus norvegicus) (UniProt P70579). Briefly: mGluR8 Gi/Go-coupled signaling modulation – cell-based, rat, thallium flux, HTS, primary screen (AID 488969). The settings on record: HEK293 rat mGluR8, GIRK (G protein-gated inwardly rectifying potassium channel) thallium flux, FluoZin2; at 10 µM; stronger effect = higher value; submaximal glutamate (EC20) added with thallium.
Chain of Metabotropic glutamate receptor 8 (Rattus norvegicus) (P70579 whole entry, looked up): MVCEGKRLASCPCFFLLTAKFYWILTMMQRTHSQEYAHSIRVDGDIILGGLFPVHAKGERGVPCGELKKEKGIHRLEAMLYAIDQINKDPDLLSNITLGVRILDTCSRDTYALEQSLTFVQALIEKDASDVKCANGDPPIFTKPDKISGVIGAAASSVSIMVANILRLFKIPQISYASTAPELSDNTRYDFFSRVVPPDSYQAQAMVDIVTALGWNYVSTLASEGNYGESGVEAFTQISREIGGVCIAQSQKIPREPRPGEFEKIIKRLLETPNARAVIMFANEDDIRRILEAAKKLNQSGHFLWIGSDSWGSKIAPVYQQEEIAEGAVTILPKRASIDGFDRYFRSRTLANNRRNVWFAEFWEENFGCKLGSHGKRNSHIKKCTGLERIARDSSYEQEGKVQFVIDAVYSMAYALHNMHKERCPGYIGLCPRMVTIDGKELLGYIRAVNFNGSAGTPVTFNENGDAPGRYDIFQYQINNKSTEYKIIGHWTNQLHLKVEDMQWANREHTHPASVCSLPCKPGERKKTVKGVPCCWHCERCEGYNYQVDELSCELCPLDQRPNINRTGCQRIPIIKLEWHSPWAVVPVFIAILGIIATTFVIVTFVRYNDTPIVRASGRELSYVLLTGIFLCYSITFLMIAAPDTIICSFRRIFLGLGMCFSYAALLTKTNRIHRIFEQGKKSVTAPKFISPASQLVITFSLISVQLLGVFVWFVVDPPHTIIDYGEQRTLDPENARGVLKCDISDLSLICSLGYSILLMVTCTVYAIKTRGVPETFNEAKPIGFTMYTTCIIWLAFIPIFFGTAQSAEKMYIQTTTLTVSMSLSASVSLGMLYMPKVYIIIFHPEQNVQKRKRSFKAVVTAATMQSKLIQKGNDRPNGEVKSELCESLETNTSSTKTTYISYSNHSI
`C=C(C)C1CC=C(C)/C(=N\NC(=O)CNc2ccccc2OC)C1` (stereo not given): the z-score was 0.0831.

`S=c1[nH]cc(-c2ccc(Cl)cc2)n1-c1ccccc1` yielded a z-score of 1.94.

`O=C(NCCc1ccncc1)Nc1ccccc1` came in with a z-score of 0.141.

`CCS(=O)(=O)N1CCN(C(=O)C(c2ccccc2)c2ccccc2)CC1` came in with a z-score of -0.138.

With `CCOCC(=O)Nc1nnc(Cc2ccc(OC)cc2)s1`, the z-score was -0.115.

The molecule `CCc1cccc2c(C(=O)COC(=O)/C=C/c3ccc(O)c(OC)c3)c[nH]c12` showed a z-score of 0.418.

In turn, `Nc1ccccc1NC(=O)c1ccccc1N` returned a z-score of 0.194.

The molecule `CCN(CC)S(=O)(=O)c1cc(C(=O)OCC(=O)NC2CCCc3ccccc32)ccc1C` (stereo not given) yielded a z-score of -0.154.

`S=C1NCCc2ccccc2C1c1ccccc1` (stereo not given): the z-score was -0.276.

`CCOC(=O)c1c(NC(=O)c2cccs2)sc(CC)c1-c1cccs1` registered a z-score of -0.275.

The molecule `O=C(Cc1ccccc1)Nc1ccc(N2CCOCC2)cc1N1CCOCC1` came in with a z-score of -0.544.

Turning to `CS(=O)(=O)NCC(c1cccnc1)N1CCN(c2ccc(F)cc2)CC1` (stereo not given), the z-score amounted to -0.636.

For `CCn1c(SCc2nc(-c3ccccc3)no2)nc2ccccc21`, the z-score is 3.16 (active).

`O=C(CSc1ncnc2sc3c(c12)CCCCC3)NCc1ccco1` yielded a z-score of 1.08.

`S=c1[nH]nc(-c2ccc3ccccc3n2)n1-c1ccccc1Cl`: the z-score was 0.0824.

`CCCC(=O)Nc1ccccc1-c1nnn(CC(=O)Nc2ccc(OCC)cc2)n1` had a z-score of -0.817.

Take `CC(=O)Nc1nc2ccc(-c3nc4ccccc4o3)cc2s1`: the z-score stood at 2.69.

The molecule `COc1cccc(C2=NOC(C(=O)Nc3cccc(C(C)=O)c3)C2)c1OC` (stereo not given) showed a z-score of 0.301.

In turn, `CN1CCN(CCCNC(=O)c2cn(C3CCCCC3)c(=O)c3c2c2ccccc2n3C)CC1` registered a z-score of -0.464.

The molecule `CN(C)S(=O)(=O)c1cc(C(=O)O)c(NC2CCCCC2)cc1Cl` yielded a z-score of -2.9.

Consider `O=C(CSc1nc2ccccc2[nH]1)Nc1ccc2c(c1)CCC2`, for which the z-score was -0.809.

For the molecule `CCn1cc(C(=O)NC(=S)Nc2sc3c(c2C(=O)OC)CCCCCC3)cn1`, the z-score came out at -0.247.

In the case of `CCCCNC(=O)Nc1ccccc1C(=O)NCc1ccco1`, the z-score was 0.486.

`Cc1ccc2c(Cn3cc(C(F)(F)F)cc(Cl)c3=O)cc(=O)oc2c1` yielded a z-score of -0.249.

Molecule `Cc1ccccc1NC(=O)c1csc2c1CCCC2` came in with a z-score of -0.435.

The molecule `CCN1C(=O)/C(=C/c2ccc(N3CCCC3)cc2)NC1=S` yielded a z-score of 1.3.

On to `CCOc1ccc(N2C(=O)/C(=C/c3cc(OC)c(OC)c(OC)c3)N(CC(=O)OC)C2=S)cc1`, for which the z-score is 14.1 (active).

Regarding `CN(C)S(=O)(=O)N1CCN(C(=O)N2CCCCCC2)CC1`, the z-score was -0.197.

`COc1ccc(OCCCN2CCCC(C)C2)cc1` (stereo not given): the z-score is 0.314.

Consider `O=C(Nc1ccccc1)c1c(F)c(F)c(F)c(F)c1F`, for which the z-score was determined as -0.122.

`O=C(Cn1cnc2c(nnn2Cc2ccc(F)cc2)c1=O)N1CCCCC1` yielded a z-score of 0.251.

With `Cn1c(=O)n(C)c2cc(S(=O)(=O)N3CCOCC3)ccc21`, the z-score was -0.185.

On to `CC(=O)c1c(N2CCN(C)CC2)[nH]c(-c2ccccc2)nc1=S`, for which the z-score was 0.167.

Turning to `Fc1cccc2sc(Nc3nnc(-c4ccco4)o3)nc12`, the z-score was 16 (active).

`O=c1c2c(nc3c(-c4ccc(Cl)cc4)c[nH]n13)CCCC2`: the z-score is 12 (active).

Take `CCCCn1nnc(NC(=S)NC(=O)c2ccc(-c3cccc(Cl)c3Cl)o2)n1`: the z-score was 4.59 (active).

`O=C(COc1cccc(Br)c1)NN=C1c2ccccc2-c2ccccc21` had a z-score of 0.184.

The molecule `Cc1ccc(-c2csc3ncnc(-n4nnc5ccccc54)c23)cc1C` returned a z-score of -0.0158.

Regarding `c1ccc(OCCCN2CCCC2)cc1`, the z-score is 0.00842.

For the molecule `O=C(CSc1nc(-c2ccc(F)cc2)cs1)N1CCOCC1`, the z-score is 3.29 (active).

For the molecule `CCCC(=O)Nc1ccc(C(=O)Nc2nc(CC(=O)OCC)cs2)cc1`, the z-score came to -0.437.

`CCN(CC)C(=O)CSc1ncnc2c1cnn2Cc1ccccc1` had a z-score of 0.13.

`CCc1ccccc1NC(=O)CSc1nc2n[nH]c(C)c2c(=N)n1-c1cccc(OC)c1` registered a z-score of 0.747.

Molecule `C=CCc1c(C)nc(C)nc1N/N=C/c1ccc(F)cc1` registered a z-score of -0.164.

As for `S=C(NCc1ccccc1)NCc1ccc2c(c1)OCO2`, the z-score came to 1.86.

As to `COc1ccc2nc(NC(=S)N(C)C)sc2c1`, the z-score is 14.8 (active).

`CCCOc1ccc(OCC(=O)c2[nH]c(C)c(C(C)=O)c2C)cc1` displayed a z-score of 0.149.

For the molecule `CN(C)/C=C1/N=C(c2ccccc2)OC1=O`, the z-score is -0.23.

As for `CC(=O)Nc1ccc(N(C(=O)Cc2c[nH]c3ccccc23)C(C(=O)NC2CCCCC2)c2ccco2)cc1` (stereo not given), the z-score came to 1.17.

For the molecule `Fc1cc(F)c2nc(Nc3nc4c(F)cccc4s3)sc2c1`, the z-score was 9.18 (active).

As to `Cc1cc(N2C(=O)C3C4c5ccccc5C(c5ccccc54)C3C2=O)no1` (stereo not given), the z-score turned out to be -0.47.

Consider `O=C(NNC(=S)Nc1cccc2ccccc12)c1cccc(Br)c1`, for which the z-score was 13.9 (active).

As to `COc1ccc(C(=O)CC(=O)C(=O)NCCc2cccc(C)c2)cc1`, the z-score was 3.99 (active).

`O=C(NC1CCCC1)C(c1cccnc1)N(C(=O)c1csnn1)C1CCCC1` (stereo not given) came in with a z-score of -0.145.

`COc1ccccc1N1CCN(S(=O)(=O)c2cccc3nsnc23)CC1` yielded a z-score of -0.393.

In turn, `COc1cccc(CNS(=O)(=O)c2cc(Br)cc3c2N(C(C)=O)C(C)C3)c1` (stereo not given) showed a z-score of 0.241.

Molecule `O=C(CCN1C(=O)COc2ccccc21)N1CCN(c2ccccn2)CC1` had a z-score of 0.258.

`Cc1cccc(NC(=S)NCC23C=CC(O2)C2C(=O)N(c4ccc(Cl)cc4)C(=O)C23)c1` (stereo not given) registered a z-score of -0.343.

The molecule `CCCNC(=O)C(NS(=O)(=O)c1cccc2nsnc12)c1ccccc1` (stereo not given) came in with a z-score of -0.0978.

Regarding `COc1ccc(CCN2C(=O)C(Oc3ccccc3C)C2c2ccc3c(c2)OCO3)cc1` (stereo not given), the z-score turned out to be -0.223.

Regarding `Nc1nc(Nc2ccccc2)nc(NCc2ccco2)c1[N+](=O)[O-]`, the z-score is 4.24 (active).

In the case of `O=C(NCc1ccco1)c1ccc(COc2cc(Cl)ccc2Cl)cc1`, the z-score is 0.104.

`Cc1cccc(NC(=O)C2Cc3ccccc3CN2C(=O)OCc2ccccc2)c1C` (stereo not given) displayed a z-score of -0.188.

As for `O=C(CSc1nnnn1-c1cccc2c1CCCC2)NC1CCCC1`, the z-score was 5.15 (active).

The molecule `CCOC(=O)c1c(-c2ccccc2)csc1NC(=O)C1CCCO1` (stereo not given) yielded a z-score of -0.568.

For `COc1ccccc1N1C(=O)C2ON(c3ccccc3)C(c3ccc(N(C)C)cc3)C2C1=O` (stereo not given), the z-score is 0.0686.

For `S=c1[nH]nc(C2CC2c2ccc(Cl)cc2)n1-c1ccc(Cl)cc1` (stereo not given), the z-score is 0.549.

Consider `S=c1nc(-c2ccccc2)oc2c1CCCC2`, for which the z-score is -0.0866.

On to `COCc1nnc(NC(=O)c2cccs2)s1`, for which the z-score was -0.0696.

As for `CC1(C)CC(=O)CC(=Nc2ccc(C(=O)O)cc2)C1`, the z-score is 2.15.

In turn, `CCCCC(=O)Nc1ccc(Br)cc1C(=O)O` showed a z-score of -0.24.

Take `COc1ccc(S(=O)(=O)N(C)CC(=O)Nc2ccccc2OC)cc1`: the z-score is -0.484.

For `Cc1nc(SCC(=O)NCc2ccco2)c2c(C)c(C)sc2n1`, the z-score was -0.0392.

Molecule `CN(C)S(=O)(=O)c1cccc(C(=O)Nc2cc(Cl)cc(Cl)c2)c1` registered a z-score of -0.468.

Molecule `Cc1ccc(OCC(=O)N/N=C/c2cn(Cc3ccccc3)c3ccccc23)cc1` gave a z-score of -0.188.

With `CCCCOC(=O)c1ccc(NC(=O)c2ccccc2OC)cc1`, the z-score worked out at -0.0471.

`O=C(CCCCCn1c(=S)[nH]c2ccccc2c1=O)N1CCOCC1` showed a z-score of -0.155.

`COc1ccccc1CNCc1cccs1` showed a z-score of 0.411.

`CC(C)c1nc(NCCN2CCOCC2)c(C#N)c2c1COC(C)(C)C2` returned a z-score of -0.502.

In turn, `Cc1cncn1CCc1nc2c3ccccc3nc(=S)n2[nH]1` displayed a z-score of -0.535.

Consider `Cc1[nH]c2ccc(F)cc2c(=O)c1SC(F)(F)C(F)F`, for which the z-score was -1.3.

`CCOC(=O)c1c(-c2ccc(C)o2)csc1NC(=O)CN(C)CC(=O)Nc1ccc(C)cc1` yielded a z-score of -0.104.

Regarding `O=C(Nc1ccc(C(=O)N2CCCCC2)cc1)c1ccc(Br)cc1`, the z-score was 1.09.

Consider `N#CCSc1nc2ccc(N3CCOCC3)cc2c(=O)n1CCc1ccccc1`, for which the z-score was 4.95 (active).

In turn, `Cc1ccccc1S(=O)(=O)c1c(C)cc(C)n(C(C)C)c1=O` yielded a z-score of -0.131.

Molecule `Cn1c(=O)[nH]c(=O)c2c1nc(NCc1ccccc1)n2CCCc1ccccc1` came in with a z-score of -0.132.

As for `CC(C)COC(=O)C(C#N)c1nc2ccccc2nc1N1CCN(Cc2ccccc2)CC1` (stereo not given), the z-score turned out to be -0.213.

`O=C(NCc1nnc(SCC(=O)N2CCN(c3ccccc3)CC2)o1)c1ccco1` showed a z-score of -0.268.

`COCC(=O)Nc1cccc2ccccc12` displayed a z-score of 0.3.

`CCNCCNC(=O)c1c(O)c2ccccc2n(CC)c1=O` registered a z-score of -0.289.

For the molecule `OCCNc1nc(N2CCCC2)nc(N2CCCC2)n1`, the z-score was -0.968.

For `COc1ccc(C/C(C)=N/NC(=S)Nc2ccccc2)cc1`, the z-score was 5.19 (active).

With `CC1(C)CC(=O)C=C(NCc2ccco2)C1`, the z-score is -0.0748.

Consider `CC(=O)C1=C(C)NC(SCc2ccc(C#N)cc2)=C(C#N)C1c1ccco1` (stereo not given), for which the z-score is 5.85 (active).

`O=C(NNc1c2ccccc2nc2ccccc12)c1ccc(O)cc1O` had a z-score of 0.0188.

The molecule `CC(=O)CSc1nc(N)c(C#N)c(-c2cccs2)c1C#N` returned a z-score of -0.18.

`CN(C)c1ccnc(-n2cccc2/C=N/OCc2cccc(F)c2)c1C#N` showed a z-score of -0.0405.

Regarding `CCN(CC)S(=O)(=O)c1ccc(N2CCOCC2)c(NC(=O)C(=O)c2c(-c3ccccc3)cc3ccccn23)c1`, the z-score was -0.54.

`CC(C)COC(=O)CNc1n[nH]c(=S)[nH]c1=O` registered a z-score of 1.98.

`CC(C)OC(=O)c1ccc(N2C(=O)C3CC=CCC3C2=O)cc1` (stereo not given): the z-score was 0.0622.

On to `C=CCN1C(=Nc2cccnc2)SCC1(O)c1ccc(C)cc1` (stereo not given), for which the z-score came out at 2.38.

Regarding `CCC/C(O)=C1\C(=O)CCCC1=NCCCCCC(=O)O`, the z-score amounted to 0.156.

On to `COc1ccc(-c2nnc(NC(=O)c3ccc(S(=O)(=O)N4CCc5ccccc5C4)cc3)o2)cc1`, for which the z-score is 9.68 (active).

As to `CCN(CC)S(=O)(=O)c1ccc(N2CCOCC2)c(NS(=O)(=O)c2ccc(C)cc2)c1`, the z-score is -0.152.

As for `OCCN(CCO)CC(O)COCCC12CC3CC(CC(C3)C1)C2` (stereo not given), the z-score is 0.239.

For `Cc1ccc(NC(=O)c2ccc(COc3ccc4c(c3)CCC4)cc2)c(C)c1`, the z-score was 3.36 (active).

`COC(=O)c1sc(NC(=S)NC(=O)c2ccccc2Cl)nc1C`: the z-score was 5.46 (active).

`C=CCNC(=O)C(=O)N/N=C/c1ccco1`: the z-score is 0.424.

`Cc1c([N+](=O)[O-])c([N+](=O)[O-])nn1CC(=O)N1CCCCC1`: the z-score is -0.199.

Consider `COc1ccc(N2CCN(S(=O)(=O)c3cccc(C(F)(F)F)c3)CC2)cc1`, for which the z-score is -0.0298.
